From the supplement of paper PMC10849652
Targets with a hit are over-represented here; the source holds about 8,800 in all. About 0.5% of all pairs of compound and target were hits. Unmarked numbers belong to inactive results.

Key:
Assay in all cases: log2 fold change, soluble protein after heating vs DMSO (PISA); higher = thermal stabilisation; K562 lysate, 10 uM; active = over 0.2 and 3.5 SD of the protein, either way, in both replicates (recomputed)
[1] = compound: C1=CC=C(C=C1)[C@H](COC2=CC3=C(C=C2)NC(=O)N3)NC(=O)C4=CC=CN(C4=O)CC5=CC(=C(C=C5)F)F
In short: (§1)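 A 30 min treatment with 10 μM compound was applied to crude K562 extract at 1 mg/mL protein in PBS pH 7.4 with 1 mM MgCl2. Heating for 3 min spanned 48°C-58°C, after which aliquots were pooled, adjusted to 0.5% NP-40 at 4°C and spun at 21,000xg for 90 min. TMTpro 16plex LC-MS/MS of the supernatant, with channel sums equalised, gave values recorded as log-two fold change in thermal stability against solvent controls, from duplicates.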

[2] = compound: CC1=C(SC2=C1C(=N[C@H](C3=NN=C(N32)C)CC(=O)N)C4=CC=C(C=C4)Cl)C
In short: as §1

[3] = compound: CC1=C2C(=CC=C1)N=C(N(C2=O)C3=CC=CC=C3C)CN4C=NC5=C(N=CN=C54)N
In short: as §1

[4] = compound: Cc1sc2c(c1C)C(c1ccc(Cl)cc1)=N[C@@H](CC(=O)OC(C)(C)C)c1nnc(C)n1-2
In short: as §1

[5] = compound: c1ccc([C@@H]2C[C@H]2NC2CCNCC2)cc1
In short: as §1

Sequence of UniProt P37268 (P37268 whole entry, looked up): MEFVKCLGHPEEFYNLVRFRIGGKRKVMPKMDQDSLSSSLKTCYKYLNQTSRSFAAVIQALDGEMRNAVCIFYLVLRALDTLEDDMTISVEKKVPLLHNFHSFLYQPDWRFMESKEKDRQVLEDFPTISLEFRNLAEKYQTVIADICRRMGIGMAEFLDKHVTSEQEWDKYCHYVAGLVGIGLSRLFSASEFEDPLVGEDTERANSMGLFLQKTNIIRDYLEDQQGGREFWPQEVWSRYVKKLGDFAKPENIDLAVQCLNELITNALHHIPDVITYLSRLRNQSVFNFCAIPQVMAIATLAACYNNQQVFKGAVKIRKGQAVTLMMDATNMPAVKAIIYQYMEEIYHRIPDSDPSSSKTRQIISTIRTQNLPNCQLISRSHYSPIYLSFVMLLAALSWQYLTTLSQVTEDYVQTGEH
Sequence of UniProt P22102 (P22102 whole entry, looked up): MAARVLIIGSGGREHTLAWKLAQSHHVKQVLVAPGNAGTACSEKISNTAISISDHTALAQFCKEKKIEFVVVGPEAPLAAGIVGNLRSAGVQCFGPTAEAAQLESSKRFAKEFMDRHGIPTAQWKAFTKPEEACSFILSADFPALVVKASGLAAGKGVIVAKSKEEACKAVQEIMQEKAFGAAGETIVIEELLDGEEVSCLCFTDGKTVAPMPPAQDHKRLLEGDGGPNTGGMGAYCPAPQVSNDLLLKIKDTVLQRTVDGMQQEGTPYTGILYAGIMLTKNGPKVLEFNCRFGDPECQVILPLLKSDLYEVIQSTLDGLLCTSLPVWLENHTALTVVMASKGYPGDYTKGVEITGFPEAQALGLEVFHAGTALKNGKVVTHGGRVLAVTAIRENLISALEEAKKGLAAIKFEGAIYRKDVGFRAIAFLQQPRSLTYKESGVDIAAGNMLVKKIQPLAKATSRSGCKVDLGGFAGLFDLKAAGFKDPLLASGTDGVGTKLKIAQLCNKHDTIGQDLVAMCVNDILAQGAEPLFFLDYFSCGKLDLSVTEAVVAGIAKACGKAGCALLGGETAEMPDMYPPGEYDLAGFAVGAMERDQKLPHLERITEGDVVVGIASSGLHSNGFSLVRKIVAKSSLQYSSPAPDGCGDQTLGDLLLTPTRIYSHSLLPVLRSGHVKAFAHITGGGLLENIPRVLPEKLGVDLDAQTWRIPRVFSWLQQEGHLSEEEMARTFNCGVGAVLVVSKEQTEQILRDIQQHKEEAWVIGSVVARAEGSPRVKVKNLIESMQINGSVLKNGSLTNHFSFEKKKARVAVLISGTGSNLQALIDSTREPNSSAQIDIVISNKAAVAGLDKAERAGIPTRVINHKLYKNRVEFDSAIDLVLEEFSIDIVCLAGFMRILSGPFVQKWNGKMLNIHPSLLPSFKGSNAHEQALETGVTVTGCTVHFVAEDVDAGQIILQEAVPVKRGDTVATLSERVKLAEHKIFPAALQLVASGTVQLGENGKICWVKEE
Sequence of UniProt Q9BQS8 (Q9BQS8 whole entry, looked up): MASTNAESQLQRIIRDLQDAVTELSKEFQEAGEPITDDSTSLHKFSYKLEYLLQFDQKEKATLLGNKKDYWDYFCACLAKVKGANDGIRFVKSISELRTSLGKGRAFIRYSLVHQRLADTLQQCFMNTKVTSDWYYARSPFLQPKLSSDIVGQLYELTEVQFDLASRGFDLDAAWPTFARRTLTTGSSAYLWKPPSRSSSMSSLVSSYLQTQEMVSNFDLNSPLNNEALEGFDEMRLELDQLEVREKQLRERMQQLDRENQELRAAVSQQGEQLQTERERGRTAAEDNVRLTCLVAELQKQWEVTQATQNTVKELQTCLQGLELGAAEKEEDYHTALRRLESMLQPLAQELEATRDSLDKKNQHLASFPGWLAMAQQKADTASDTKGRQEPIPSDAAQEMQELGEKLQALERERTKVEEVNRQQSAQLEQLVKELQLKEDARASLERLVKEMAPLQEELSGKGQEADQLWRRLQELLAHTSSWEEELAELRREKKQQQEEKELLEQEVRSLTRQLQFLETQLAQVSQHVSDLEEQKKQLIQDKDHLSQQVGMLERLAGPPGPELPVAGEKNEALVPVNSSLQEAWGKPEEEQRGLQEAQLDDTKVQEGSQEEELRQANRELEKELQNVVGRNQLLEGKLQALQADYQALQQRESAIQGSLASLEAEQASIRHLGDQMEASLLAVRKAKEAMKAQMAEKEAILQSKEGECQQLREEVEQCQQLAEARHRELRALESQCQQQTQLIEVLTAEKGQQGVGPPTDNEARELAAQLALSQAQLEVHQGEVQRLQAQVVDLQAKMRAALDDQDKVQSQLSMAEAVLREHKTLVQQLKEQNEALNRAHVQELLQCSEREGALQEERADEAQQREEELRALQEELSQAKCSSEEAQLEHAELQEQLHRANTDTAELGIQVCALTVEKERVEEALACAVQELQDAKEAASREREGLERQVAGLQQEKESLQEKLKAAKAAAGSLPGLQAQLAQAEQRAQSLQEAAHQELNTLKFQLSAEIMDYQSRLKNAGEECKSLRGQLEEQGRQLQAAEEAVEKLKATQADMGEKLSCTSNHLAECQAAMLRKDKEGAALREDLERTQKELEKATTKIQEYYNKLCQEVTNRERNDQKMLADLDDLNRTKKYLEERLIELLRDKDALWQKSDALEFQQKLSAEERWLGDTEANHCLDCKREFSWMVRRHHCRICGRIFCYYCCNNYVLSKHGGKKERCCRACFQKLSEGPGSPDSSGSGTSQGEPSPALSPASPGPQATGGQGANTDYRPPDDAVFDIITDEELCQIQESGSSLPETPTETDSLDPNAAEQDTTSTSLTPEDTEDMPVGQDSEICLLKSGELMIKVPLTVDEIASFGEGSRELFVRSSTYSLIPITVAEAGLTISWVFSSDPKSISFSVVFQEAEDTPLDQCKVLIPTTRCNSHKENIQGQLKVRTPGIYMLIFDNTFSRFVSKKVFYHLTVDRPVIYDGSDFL
Sequence of UniProt P11171 (P11171 whole entry, looked up): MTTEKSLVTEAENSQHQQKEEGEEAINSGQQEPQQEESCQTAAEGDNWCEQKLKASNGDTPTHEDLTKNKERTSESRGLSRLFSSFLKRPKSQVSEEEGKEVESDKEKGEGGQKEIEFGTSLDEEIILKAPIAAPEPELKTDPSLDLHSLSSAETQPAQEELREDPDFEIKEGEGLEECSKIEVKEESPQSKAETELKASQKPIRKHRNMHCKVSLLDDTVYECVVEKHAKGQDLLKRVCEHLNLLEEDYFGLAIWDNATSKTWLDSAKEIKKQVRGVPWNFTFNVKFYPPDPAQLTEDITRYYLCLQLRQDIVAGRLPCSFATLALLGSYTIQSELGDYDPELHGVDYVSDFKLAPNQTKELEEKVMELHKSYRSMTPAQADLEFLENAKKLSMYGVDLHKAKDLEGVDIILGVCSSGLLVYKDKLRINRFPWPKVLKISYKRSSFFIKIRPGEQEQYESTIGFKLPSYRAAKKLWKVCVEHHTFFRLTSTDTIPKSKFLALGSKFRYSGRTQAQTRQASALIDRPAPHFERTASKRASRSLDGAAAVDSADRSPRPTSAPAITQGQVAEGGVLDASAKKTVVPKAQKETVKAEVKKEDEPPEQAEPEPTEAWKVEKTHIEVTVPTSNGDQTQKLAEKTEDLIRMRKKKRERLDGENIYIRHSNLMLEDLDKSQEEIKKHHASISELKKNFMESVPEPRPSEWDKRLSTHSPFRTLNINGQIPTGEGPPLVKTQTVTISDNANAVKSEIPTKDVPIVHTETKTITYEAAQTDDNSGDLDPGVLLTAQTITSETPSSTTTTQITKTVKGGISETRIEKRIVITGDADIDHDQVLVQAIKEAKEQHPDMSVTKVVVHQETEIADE
Sequence of UniProt Q15723 (Q15723 whole entry, looked up): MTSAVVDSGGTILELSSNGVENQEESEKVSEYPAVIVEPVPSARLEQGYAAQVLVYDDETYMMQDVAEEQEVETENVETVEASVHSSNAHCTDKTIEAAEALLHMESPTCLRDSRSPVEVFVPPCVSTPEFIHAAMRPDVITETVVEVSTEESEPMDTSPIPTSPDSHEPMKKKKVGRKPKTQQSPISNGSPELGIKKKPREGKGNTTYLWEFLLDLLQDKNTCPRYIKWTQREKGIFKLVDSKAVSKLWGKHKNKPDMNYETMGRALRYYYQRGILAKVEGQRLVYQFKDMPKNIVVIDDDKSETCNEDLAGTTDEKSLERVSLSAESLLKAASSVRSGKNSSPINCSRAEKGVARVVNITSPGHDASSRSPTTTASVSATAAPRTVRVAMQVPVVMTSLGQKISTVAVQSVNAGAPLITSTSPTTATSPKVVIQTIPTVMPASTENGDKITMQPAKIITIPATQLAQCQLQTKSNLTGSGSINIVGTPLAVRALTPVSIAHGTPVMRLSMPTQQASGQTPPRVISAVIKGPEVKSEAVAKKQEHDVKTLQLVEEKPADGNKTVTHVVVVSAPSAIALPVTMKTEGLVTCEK
Sequence of UniProt P57772 (P57772 whole entry, looked up): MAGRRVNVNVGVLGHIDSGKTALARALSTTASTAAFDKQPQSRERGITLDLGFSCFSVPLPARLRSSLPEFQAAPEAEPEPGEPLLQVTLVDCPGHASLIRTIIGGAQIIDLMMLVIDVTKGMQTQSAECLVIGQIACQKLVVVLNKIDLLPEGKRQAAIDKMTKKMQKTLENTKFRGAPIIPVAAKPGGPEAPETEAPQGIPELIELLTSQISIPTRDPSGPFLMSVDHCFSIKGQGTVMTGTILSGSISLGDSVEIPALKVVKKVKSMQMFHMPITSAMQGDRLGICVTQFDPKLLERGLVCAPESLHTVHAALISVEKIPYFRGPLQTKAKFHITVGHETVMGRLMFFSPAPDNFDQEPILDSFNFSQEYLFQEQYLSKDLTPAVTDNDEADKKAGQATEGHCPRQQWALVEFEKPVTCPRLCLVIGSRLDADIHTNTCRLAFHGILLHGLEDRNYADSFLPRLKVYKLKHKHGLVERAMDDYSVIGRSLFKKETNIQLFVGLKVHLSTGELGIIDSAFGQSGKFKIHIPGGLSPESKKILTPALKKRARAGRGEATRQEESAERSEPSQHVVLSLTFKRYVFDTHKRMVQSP

Target	log2 fold change [1]	log2 fold change [2]	log2 fold change [3]	log2 fold change [4]	log2 fold change [5]
EXOC3 (UniProt O60645)	-0.026	-0.019	0.053	-0.017	0.08
FDFT1 (UniProt P37268)	-0.045	0.268 (active)	0	0.107	-0.047
ENSA isoform 3 (UniProt O43768)	0.037	-0.027	-0.024	-0.008	0.02
ELF2 (UniProt Q15723)	-0.162	-0.074	0.044	-0.005	0.013
GART (UniProt P22102)	-0.04	0.047	0.011	0.057	0.042
FYCO1 isoform 4 (UniProt Q9BQS8)	0.01	0.037	0.03	0.023	-0.1
EEFSEC (UniProt P57772)	-0.033	-0.003	0.009	-0.003	0.015
EIF2B3 (UniProt Q9NR50)	-0.047	0.008	-0.01	0.004	0.107
G6PD isoform 2 (UniProt P11413)	0.023	-0.002	0.011	0.053	0.075
EPB41 (UniProt P11171)	-0.004	-0.021	-0.023	0.027	0.032
DTYMK (UniProt P23919)	-0.041	0.014	-0.029	-0.096	0.098
EPN2 (UniProt O95208)	-0.012	-0.017	-0.02	-0.084	-0.161
FPGT (UniProt O14772)	0.007	-0.003	0.07	-0.006	0.104
